Screening results as filed in PubChem.
Shown are actives, neighbours in structure and some others; about 7.5% of the full set was active somewhere.
ELG1 genotoxic: qHTS screen for small molecules that induce genotoxicity in human embryonic kidney (HEK293T) cells expressing luciferase-tagged ELG1. 330,000 compounds, 1.3% hits. HEK293T ELG1-luciferase reporter, luminescence, 16 h. AID 504466, 2011. Potency, µM (series often up to 46 µM), without a hit: at the top dose activity change, positive = activation, most hits filed as activators; note: % of control where 0% means no effect; nearly all actives have a fitted effect of over 60% in size
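DMSO vehicle served as control against compound-treated ELG1-luciferase HEK293T cells; exposure lasted 16 hr at 37 °C and 5% CO2, followed by ONE-Glo luminescence detection after 30 min.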
Rab9 promoter act: qHTS Assay for Rab9 Promoter Activators. 320,000 compounds, 2.8% hits. Huh7 Rab9 promoter-luciferase reporter, luminescence, 24 h. Potency, µM (top dose mostly 9.22 µM), without a hit: top-dose activation, negative = inhibition, actives largely listed as activators; note: % of control where 0% means no effect; nearly all actives have a fitted effect of over 60% in size
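Stable Rab9-luc Huh7, 1500 cells/well, 2 h settle; cmpd in DMSO, 24 h, 37 °C/5% CO2; luciferase reagent 10 min RT; luminescence.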
FLuc modulator: qHTS profiling assay for firefly luciferase inhibitor/activator using purifed enzyme and Km concentrations of substrates (counterscreen for miR-21 project); AID 588342, 2011; Luciferin 4-monooxygenase (Photinus pyralis), P08659; Potency, µM (top dose mostly 57.5 µM), without a hit: top-dose activity change, negative = inhibition, hits mostly inhibitors; purified FLuc, Km substrates, luminescence inhibition; 360,000 compounds, 6.9% hits;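 note: plate controls were vehicle for no effect and reference inhibitor for full effect; nearly all actives have a fitted effect of over 55% in size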
Target sequence (P08659 whole entry, looked up): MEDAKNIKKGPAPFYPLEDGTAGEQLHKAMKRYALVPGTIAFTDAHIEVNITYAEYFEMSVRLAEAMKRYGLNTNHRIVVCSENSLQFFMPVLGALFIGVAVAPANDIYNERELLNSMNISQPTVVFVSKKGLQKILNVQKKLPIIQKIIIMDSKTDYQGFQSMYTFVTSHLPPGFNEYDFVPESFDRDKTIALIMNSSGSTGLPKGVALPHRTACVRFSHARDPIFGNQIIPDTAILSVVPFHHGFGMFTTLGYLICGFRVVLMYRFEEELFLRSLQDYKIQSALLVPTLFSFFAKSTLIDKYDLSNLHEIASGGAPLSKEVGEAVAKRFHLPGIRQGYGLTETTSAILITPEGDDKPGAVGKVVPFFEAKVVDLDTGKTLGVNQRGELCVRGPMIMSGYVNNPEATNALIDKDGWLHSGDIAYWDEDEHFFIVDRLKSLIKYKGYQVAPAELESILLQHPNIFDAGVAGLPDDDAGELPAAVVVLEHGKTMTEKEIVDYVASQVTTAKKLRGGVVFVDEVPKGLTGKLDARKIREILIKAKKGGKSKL
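Purified P. pyralis luciferase (10nM final) with 10uM D-luciferin and 10uM ATP (Km levels) in 50mM Tris acetate pH 7.5, 10mM Mg acetate, 0.01% Tween-20, 0.05% BSA; qHTS 6-point titration, ~60 µM downward; luminescence read.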
NPC1 promoter act: qHTS Assay for NPC1 Promoter Activators. Huh7 NPC1 promoter luciferase reporter, 24 h. Potency, µM (series often up to 9.22 µM), for inactives: top-dose activation, usual class: activators. 320,000 compounds, 2.4% hits. AID 485313, 2010; note: % of control where 0% means no effect; nearly all actives have a fitted effect of over 60% in size
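Luminescence read-out of NPC1 promoter-driven luciferase in stably transfected Huh7 cells; compounds delivered in DMSO and left 24 h at 37C, 5% CO2, qHTS titration format.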
SMN2 splice enh: qHTS Assay for Enhancers of SMN2 Splice Variant Expression; HEK293 SMN2-luciferase splicing reporter, luminescence, 30-36 h; 210,000 compounds, 2.8% hits; Potency, µM (titrated, usually from 46.1 µM), for inactives: at the top dose activity change, positive = activation, actives largely listed as activators; note: % of control where 0% means no effect; nearly all actives have a fitted effect of over 55% in size
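HEK293 cells carry an SMN2 minigene-luciferase reporter in which exon 7 inclusion puts luciferase in frame. Cells were seeded at 2000 cells/well, attached for 10-12 hours, then exposed to compounds for 30-36 hours at 37C before ONE-Glo luminescence.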
Active calls of the source: *; u = inconclusive; x = not tested or not shown; [ ] = another dose, or the depositor's remark. Calls come from the whole dose curve; as a rule, active = well fitted curve in the direction sought with a large enough effect; inconclusive = small, poorly fitted or top-dose-only effect, or another doubt; inactive = no such curve, though single readings can be large; an effect the other way counts as inactive or inconclusive. Potency is the fitted concentration of half-maximal effect.

SMILES	ELG1 genotoxic	Rab9 promoter act	FLuc modulator	NPC1 promoter act	SMN2 splice enh
CC(C)COc1ccc(C(=O)Nc2cc3nn(-c4ccccc4)nc3cc2Cl)cc1	x	x	-1.9%	x	-1.8%
COc1ccc(NC(=O)c2sccc2SCc2cccc(C(F)(F)F)c2)cc1	13.5%	-9.3%	-15.2%	-1.9%	-0.7%
CN(C)S(=O)(=O)c1cccc(-c2cn3cc(Cl)ccc3n2)c1	u	21.1%	u	24.2%	-4.8%
COc1cccc(NC(=O)c2ccc(NS(=O)(=O)c3cccs3)cc2)c1	3.0%	-4.0%	-15.0%	-0.2%	x
C/C(=N\N=c1/sc2ccccc2n1C)c1ccc(N2CCOCC2)cc1	9.0%	21.0%	2.39µM*	-2.3%	11.9%
Cc1ccc(NC(=O)COC(=O)C2CC2(Cl)Cl)cc1C (stereo not given)	2.6%	-0.9%	8.49µM*	1.4%	-8.1%
[O-][n+]1c(/C=C/c2ccccc2)ccc2ccccc21	6.51µM*	2.82µM*	0.849µM*	3.98µM*	x
CC(C)c1cc(C(=O)Nc2cccc(Cl)c2)no1	u	0.891µM*	0.953µM*	0.891µM*	11.2µM*
O=C(CSc1ccccn1)Nc1ccc(NC(=O)CSc2ccccn2)cc1	1.5%	0.1%	-9.2%	-5.2%	-1.5%
Cc1cc(NC(=O)c2cnn3cccnc23)no1	4.11µM*	u	u	u	u
COc1ccc(CNC(=O)c2noc3c2CCCC3)cc1	u	22.8%	u	28.2%	7.7%
O=C(CCl)N(CCCNC(=O)C(F)(F)F)c1ccc([N+](=O)[O-])cc1	-4.8%	-56.3%	2.4%	-42.1%	x
COc1ccc(/C(C)=N/NC(=O)c2ccc(N(C)C)cc2)cc1	1.7%	-10.4%	3.4%	-3.5%	-13.6%
O=S(=O)(c1cccc(C(F)(F)F)c1)n1c(/C=C/c2ccccc2)nc2ccccc21	x	x	12µM*	x	x
COc1ccc(-c2ccc(-c3nnn(CC(C)=O)n3)cc2)cc1	7.2%	1.58µM*	u	2.51µM*	u
COc1ccc(/C=C/C(=O)c2ccccc2O)cc1CN1CCOCC1	-9.2%	1.7%	-3.0%	-2.9%	-11.6%
Cc1sc(NC(=O)C2=COCCO2)c(C(N)=O)c1C	28.3%	21.8%	16.9µM*	13.9%	x
C=CCNc1nc(N)c(C(=O)Nc2cc(C)on2)s1	15.5%	u	16.9µM*	u	11.2µM*
O=C(NCc1cccs1)c1ccc(CSc2nc3cccnc3n2Cc2ccc(F)cc2)cc1	x	x	-13.1%	x	x
CN1/C(=C\C(=O)COc2ccc3c(c2)OCO3)C(C)(C)c2ccccc21	3.2%	-4.8%	-12.1%	0.9%	x
O=C(NC1CCCC1)c1ccc(CS(=O)Cc2ccccc2Cl)o1 (stereo not given)	-3.3%	-0.4%	1.4%	-1.0%	x
O=C(Nc1ccccc1-c1nc2ccccc2s1)c1cccnc1	-2.1%	-8.2%	3.6%	-3.2%	1.6%
CCOc1ccc2nc(N3C(=O)/C(=C/c4ccc(Cl)cc4)NC3=S)sc2c1	-0.5%	3.4%	9.53µM*	13.0%	5.6%
Cc1ccc(C(=O)Nc2ncc(Cc3ccc(F)cc3)s2)o1	u	2.82µM*	2.69µM*	2.51µM*	11.2µM*
COc1ccc2oc(=N)c(C(=O)Nc3ccc(C)cc3)cc2c1	11.3%	u	u	23.4%	x
SMILES	ELG1 genotoxic	Rab9 promoter act	FLuc modulator	NPC1 promoter act	SMN2 splice enh
COc1ccccc1-c1nc(-c2ccc(C)nc2OC)no1	8.2µM*	2µM*	4.26µM*	3.98µM*	12.6µM*
CC1(C)C2CCC1(C(=O)O)c1nc3ccccc3nc12 (stereo not given)	1.0%	-2.3%	1.7%	0.1%	-19.0%
Cc1cc(OC(C)C(=O)N(Cc2ccco2)C2CCS(=O)(=O)C2)ccc1Cl (stereo not given)	1.5%	-3.6%	-1.4%	-2.7%	x
Clc1ccccc1Nc1nnc(-c2ccncc2)s1	u	0.447µM*	0.953µM*	0.562µM*	3.16µM*
CCc1ccc2oc(-c3cccc(NC(=O)c4cccnc4)c3)nc2c1	-1.6%	u	1.35µM*	u	16.3%
COc1cccc(-c2noc(-c3cc4ccccc4oc3=O)n2)c1OC	x	x	2.69µM*	x	x
CN(C(=O)c1cc(-c2ccc3c(c2)OCO3)on1)c1ccccc1	18.3µM*	2.51µM*	15.1µM*	2.51µM*	x
Nn1c(SCC(=O)Nc2nnc(-c3ccccc3)o2)nnc1C1CC1	-0.6%	-1.6%	8.49µM*	10.9%	x
Cc1coc2cc3oc(=O)c(CC(=O)NCCc4ccccc4F)c(C)c3cc12	x	x	4.1%	x	7.6%
CCOC(=O)N1CCC(N(CCOC)C(=O)Nc2ccc(Cl)c(Cl)c2)CC1	-7.4%	-3.9%	-0.8%	-3.5%	-9.0%
CC(C)c1ccc(NC(=O)c2cccnc2)cc1	20.6µM*	3.98µM*	16.9µM*	u	u
O=C(/C=C/c1ccccc1)N/C(=C/c1ccccc1)C(=O)Nc1cccc(C(=O)O)c1	-0.5%	4.6%	23.9µM*	-1.4%	-9.4%
CC(=O)C(=Cc1cc(C)n(-c2ccccc2)c1C)C(C)=O	-1.2%	1.9%	19µM*	-9.0%	16.8%
NC(=O)C1CCN(c2nc(-c3ccccc3-c3ccccc3)cs2)CC1	2.4%	-0.8%	2.6%	-2.7%	x
Cc1ccc(NC(=O)C2CCCN(c3ncccn3)C2)cc1F (stereo not given)	9.2µM*	u	10.7µM*	3.55µM*	17.8µM*
COC(=O)C1=C(C)N(CC2CC2)C(=NCc2cccc(C(F)(F)F)c2)N[C@H]1c1ccccc1	-3.7%	-1.4%	1.7%	-2.9%	x
Brc1ccc(OCCCOc2cccc3cccnc23)cc1	6.6%	0.6%	u	0.6%	x
Cc1nc(C)c(-c2ccc(SCc3ccccc3F)nn2)s1	u	u	10.7µM*	u	x
COc1ccccc1NC(=O)Cn1ccn(-c2cc(C)cc(C)c2)c(=O)c1=O	x	x	0.4%	x	x
COc1ccc2[nH]c3c(c2c1)CCN1C(=O)C(CC(=O)NCc2ccc(OC)c(OC)c2)C[C@H](C(=O)N2CCOCC2)[C@@]31CCC1CCCC1 (stereo not given in full)	1.2%	x	x	x	x
COc1ccc(S(=O)(=O)c2c(O)c3ccc(C(=O)Nc4cccc(F)c4)cc3[nH]c2=O)cc1	0.8%[9.26 µM]	-1.2%	u	2.5%	x
